Screening results deposited in PubChem BioAssay by National Center for Advancing Translational Sciences (NCATS).
Sampled rows, rich in hits. Any-hit rate of the full collection: about 21%.
Shiga toxin inh: blocks Shiga toxin action in Vero cells | 290,000 tested, 9.2% active | inhibition, % at 38.7 µM | Vero cells, Shiga toxin protein synthesis inhibition reporter | AID 2315; in the data active = inhibition mostly above about 28%, no sharp cut-off; inactive = mostly below about 43%; also: 0% is about no effect
Pf growth 48h: P. falciparum growth inhibition at 48 hours (one generation); P. falciparum luciferase growth in erythrocytes, 48 h; Potency, µM (highest dose often 28.7 µM), without a hit: top-dose activity change, negative = inhibition, most hits filed as inhibitors; 310,000 tested, 5.9% active; AID 504832; also: potency is read from the fitted curve at half-maximal effect; % is scaled to controls: 0 for no effect and ±100 for the full control effect
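Luciferase-expressing parasites in RBCs, 2% Hct / 0.1% parasitemia final; RPMI 1640 + 0.5% Albumax; 37 C, 5% CO2, one generation; luminescence read-out, lower signal = inhibition.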
CHX counter: affects cycloheximide protein synthesis inhibition readout, counter-screen | cell reporter, cycloheximide protein synthesis inhibition counterscreen | max response, % | 300,000 tested, 12% active; in the data active = max response mostly above about 13%, no sharp cut-off; inactive = mostly below about 14%; also: read at 38.3 µM for the half of the compounds with a filed dose; 0% is about no effect
HCV inhibitor: inhibitors of hepatitis C virus infection. Huh7.5.1 HCVcc-Cre infection, luciferase reporter, 44 h. Potency, µM (titrated, usually from 41.8 µM), for the others: at the highest dose activity change, negative = inhibition, actives largely listed as inhibitors. 340,000 tested, 3.4% active; also: potency is read from the fitted curve at half-maximal effect; % is scaled to controls: 0 for no effect and ±100 for the full control effect
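Infectious HCVcc-Cre (~0.5 moi) was added to cells just after compound, with cells seeded 4 h earlier at 1,000 per well. Luciferase activity after 44 h culture reported infection; substrate was incubated 15 min at room temperature before reading.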
Pf growth 96h: inhibits malaria parasite growth, 96 h; Potency, µM (titrated, usually from 28.7 µM), for the others: at the top dose activity change, negative = inhibition, usual class: inhibitors; 320,000 tested, 6.9% active; P. falciparum luciferase reporter growth, 96 h; also: potency is read from the fitted curve at half-maximal effect; % is scaled to controls: 0 for no effect and ±100 for the full control effect
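Plates of compound plus infected erythrocytes (2% hematocrit, 0.05% parasitemia final) incubate 96 hours, 37 C, 5% CO2. Detection reagent added; reduced luminescence from the parasites' luciferase reporter flags inhibition.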
AMA1 RON2 block: disrupts binding of P. falciparum AMA1 to RON2; 360,000 tested, 0.2% active; Potency, µM (series often up to 58.2 µM), for inactives: top-dose activity change, negative = inhibition, hits mostly inhibitors; AlphaScreen AMA1-biotinylated RON2 peptide binding;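 also: potency is read from the fitted curve at half-maximal effect; 0% = vehicle wells and -100% = peptide control; nearly all actives have a fitted effect of over 45% in size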
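AMA1 (3D7) with his tag at 25 nM final met compounds first, then biotinylated RON2 peptide at 25 nM; detection used donor plus acceptor beads, 10 µg/mL apiece, read by AlphaScreen after 30 min at room temperature.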
Active calls of the source: *; ? = inconclusive; / = not tested or not shown; [ ] = another dose, or the depositor's remark. Unless noted, calls follow the shape of the dose curve; as a rule, active = well fitted curve in the direction sought with a large enough effect; inconclusive = small, poorly fitted or top-dose-only effect, or another doubt; inactive = no such curve, though single readings can be large; an effect the other way counts as inactive or inconclusive.

SMILES	Shiga toxin inh	Pf growth 48h	CHX counter	HCV inhibitor	Pf growth 96h	AMA1 RON2 block
CCCNC(=O)COC(=O)/C=C/c1ccc2c(c1)OCO2	39	15%	4	13%	0%	-1%
c1ccc(N2CC3COc4ccccc4C3=N2)cc1 (configuration not stated)	/	/	/	-30%	/	443%
Cc1ccc(S(=O)(=O)CCC(=O)NCCN2C(=O)S/C(=C/c3ccc(F)cc3)C2=O)cc1	-1	4%	16*	?	-1%	6%
CC(=O)Nc1cccc(NC(=O)C(=O)c2cn(CC(=O)N3CCCC3)c3ccccc23)c1	/	/	/	/	/	-8%
C=CCN(C(=O)c1cccc(C(F)(F)F)c1)C1(C(=O)Nc2ccccc2)CCN(C(C)C)CC1	-9	?	-4	?	7.4µM*	-16%
O=C1Nc2ccccc2-n2nnnc2C1N1CCN(CCN2CCOCC2)CC1 (configuration not stated)	/	/	/	/	/	37%
CCCCc1cc(=O)oc2c(CN3CCN(C)CC3)c(O)ccc12	6	12µM*	5	?	?	-1%
CCOc1ccc(NC(=O)CN(C)C(=O)c2ccccc2SCc2c(C)noc2C)cc1OCC	/	-12%	/	-19%	-22%	34%
COc1ccc(C(=O)Nc2ccc3nc4n(c(=O)c3c2)CCCCC4)cc1OC	/	/	/	/	/	-1%
S=C(NCc1ccccc1)NCc1ccccc1	31	/	-1	-8%	?	0%
CCSc1nnc(-c2cccs2)o1	28	29%	28*	2%	/	19%
CCCCN1CC(COCc2ccccc2)Oc2ccccc2S1(=O)=O (configuration not stated)	/	/	/	-24%	/	24%
O=C(CSCC(=O)Nc1nc(-c2ccc3c(c2)OCO3)cs1)Nc1nccs1	6	?	-2	-29%	-30%	53%
CC1CCN(C(=O)CSc2ccc(-c3ccc4c(c3)OCCO4)nn2)CC1	35	30%	20*	1%	80%	3%
COC(=O)CC(c1ccc(C#N)cc1)n1c(C)ccc1C (configuration not stated)	1	9.3µM*	-2	0%	13µM*	-4%
O=C(COC(=O)CNC(=O)C1CCCCC1)NCc1ccc(Cl)cc1	/	/	/	-15%	/	-21%
Cc1cc(OC(C)C(=O)NCC2CCC(C(=O)O)CC2)c2c(C)c(Cc3ccccc3)c(=O)oc2c1 (configuration not stated)	6	?	-1	?	10µM*	-1%
Cc1ccc(-n2c(C)cc(C(=O)CN3CCCCC3)c2C)cc1	87*	?	40*	?	?	6%
O=C(CCCN1C(=O)C2CC=CCC2C1=O)Nc1cccc(F)c1 (configuration not stated)	23	10%	-1	/	-18%	2%
CCCCOCCCNC(=O)C[C@@H]1C[C@@]2(C(=O)OCC)CCCC=C2N(Cc2ccc3c(c2)OCO3)C1=O	/	/	/	/	/	5%
CC(C)OCCCNC(=O)CN1C(=O)CSc2ccc(S(=O)(=O)N3CCCCC3)cc21	11	?	18	10%	-103%	10%
Cc1ccc(C)c(OCc2nc3ccc(S(=O)(=O)Nc4c(C)n(C)n(-c5ccccc5)c4=O)cc3[nH]2)c1	-1	12µM*	-2	6%	5.2µM*	19%
CCOC(=O)CN1N=C(/C=C/c2ccc(C)cc2)CCC1=O	47*	40%	21	?	70%	-8%
C#CCOCCOCCOCCNc1nc(N2CCN(C(=O)Cn3cc(CC(C)O)nn3)CC2)nc(N2CCN(C(=O)[C@H](C)n3cc(CCCN=C(N)N)nn3)CC2)n1 (some centres not stated)	-15	-2%	-7	18%[8.37 µM]	12µM*	-6%
C[C@H]1CN([C@@H](C)CO)C(=O)CCCn2nncc2CO[C@H]1CN(C)C(=O)Cc1ccccc1	/	/	/	/	/	-4%
SMILES	Shiga toxin inh	Pf growth 48h	CHX counter	HCV inhibitor	Pf growth 96h	AMA1 RON2 block
Cc1nc(N2CCN(S(=O)(=O)c3ccc(F)cc3)CC2)c2c(C)c(C)sc2n1	41	/	-2	16%	12%	1%
O=C(Cn1nnc2ccccc21)Nc1ccc([N+](=O)[O-])cc1	-12	14%	-3	-9%	27%	0%
CC(=O)c1cccc(NC(=O)NC2CCCCCCC2)c1	50	27%	36*	-2%	?	9%
Cc1cccc2sc(N(CCCN(C)C)C(=O)c3ccc(S(=O)(=O)N4CCc5ccccc5C4)cc3)nc12	15	9.3µM*	18	-9%	?	-6%
O=C(Nc1ccncc1)c1ccc2c(c1)OCCO2	66*	46%	31*	?	-7%	4%
CCc1cc(CNC(=O)C2CCC(=O)N(Cc3ccccc3F)C2)on1 (configuration not stated)	/	/	/	/	/	4%
COc1ccc(/C(N)=N/OC(=O)CCC2CCCC2)cc1OC	58*	21%	23*	2%	?	9%
CCOc1ccc(NS(=O)(=O)c2cc(NC(=O)c3ccc(C)cc3)ccc2Cl)cc1	-14	?	17*	7.9µM*	?	8%
COc1ccc(C(CNC(=O)c2cccc(NS(=O)(=O)c3ccccc3)c2)N(C)C)cc1 (configuration not stated)	27	-12%	16*	-24%	-28%	0%
COc1ccc(-c2csc(NC(=O)COC(=O)C3=COCCO3)n2)cc1	53	89%	33*	8%	183%	8%
OCc1cn(-c2ccccc2)nc1-c1ccc(-c2nn(-c3ccccc3)cc2CO)cc1	-7	-5%	9	-12%	272%	0%
Cc1ccc(OCC(=O)NCCNC(=O)c2cnccn2)cc1C	15	2%	-1	16%	?	3%
CCOc1ccc(NC(=O)c2ccco2)cc1	47*	-59%	30*	9%	/	-9%
Cc1ccccc1NC(=O)CSc1nc2ccccc2o1	63*	181%	23*	1%	/	-6%
Cc1cc(C)n(C(=O)c2ccc(NC(=O)C3CC3)cc2)n1	-5	24%	-2	4%	16%	3%
O=C1NCC(Nc2ccc(Br)cc2)C(=O)N1 (configuration not stated)	/	/	/	10%	/	-1%
CC(=O)CCC(=O)CNC(=O)CC[C@H]1O[C@@H](n2ccc(=O)[nH]c2=O)[C@H](O)[C@@H]1O	/	/	/	/	/	0%
COc1ccc(N(Cc2cc3cc(OC)ccc3[nH]c2=O)C(=O)C2CCCO2)cc1 (configuration not stated)	0	?	-4	7%	42%	11%
O=C(COc1ccc2ccc(=O)oc2c1)Nc1cccc(S(=O)(=O)N2CCCCC2)c1	/	12µM*	/	?	4.7µM*	11%
COc1ccc(/C(N)=N/OC(=O)C2CCCCC2)cc1OC	78*	39%	50*	?	26%	15%
